Here are results for 15 compounds from PubChem BioAssay.

Calls of active or inactive are those of the source.

Test [1] has as its system PRMT1 (protein arginine N-methyltransferase 1). As to the kind of experiment: PRMT1 binders on small-molecule microarrays, primary screen, biochemical, small-molecule microarray, 635 nm fluorescence (AID 1088).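 Also: binding of Prmt1 protein to compounds spotted on small-molecule microarray slides.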 Conditions: small-molecule microarray binding, higher = more signal.
Test [2] in a line: yeast growth modulation, basal conditions, primary screen, YJM789 clinical isolate, OD600, 24 h (AID 1089).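 Also: growth of clinical yeast isolate S. cerevisiae YJM 789 seeded 1000 cells per well; test concentration not given here.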 Conditions: S. cerevisiae YJM789 growth, higher = more signal, called active from +8 up or from −8 down.
Test [3] is described as follows: fission yeast growth modulation, primary screen, strain 972, OD600, 24 h, no modulator (AID 1090).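 Also: basal condition with compound alone and no growth modifier present; test concentration not given here.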 Conditions: S. pombe 972 growth, higher = more signal, called active from +8 up or from −8 down.
The nature of test [4]: S. cerevisiae growth modulation with rapamycin, primary screen, strain BY4716, OD600, 96 h (AID 1091). Also: test concentration not given here. Conditions: higher = more signal, called active from +8 up or from −8 down.
The target in test [5] is Torsin-1A-interacting protein 2 (Homo sapiens) (UniProt Q8NFQ8). The experiment in a line: LULL1 binders on small-molecule microarray, primary screen, cell lysate, human LULL1 lysate, 635/667 nm fluorescence (AID 1092).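 Also: probe is lysate of COS7 cells overexpressing human LULL1; score merges per-feature 667 nm fluorescence with signal-to-noise.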 Conditions: hLULL1 lysate binding, 635 nm fluorescence, higher = more signal.
Chain of Torsin-1A-interacting protein 2 (Homo sapiens) (Q8NFQ8 whole entry, looked up): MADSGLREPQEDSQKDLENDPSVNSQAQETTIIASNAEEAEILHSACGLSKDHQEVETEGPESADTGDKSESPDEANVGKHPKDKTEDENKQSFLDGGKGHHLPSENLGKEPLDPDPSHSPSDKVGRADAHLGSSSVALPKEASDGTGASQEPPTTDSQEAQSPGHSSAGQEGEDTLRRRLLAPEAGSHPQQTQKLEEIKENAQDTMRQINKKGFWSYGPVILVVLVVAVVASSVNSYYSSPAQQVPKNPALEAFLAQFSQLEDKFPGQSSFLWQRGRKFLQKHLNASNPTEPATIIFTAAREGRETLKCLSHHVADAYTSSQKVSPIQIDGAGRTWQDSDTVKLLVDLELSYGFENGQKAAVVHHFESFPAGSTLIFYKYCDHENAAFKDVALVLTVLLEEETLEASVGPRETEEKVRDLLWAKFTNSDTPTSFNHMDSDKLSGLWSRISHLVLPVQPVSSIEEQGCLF
Test [6] can be described thus: E. coli growth modulation, two-sided OD650, primary screen, E. coli filamentation project, strain DRC41, 24 h (AID 1093).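 Also: MC1000 strain lacking acrAB efflux and sulA so SOS filamentation is blocked; test concentration not given here.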 Conditions: OD650, 24 h, higher = more signal, called active from +8 up or from −8 down.
Test [7] can be described thus: small-molecule microarray binders of probe aLefty2, primary screen, biochemical, biotinylated probe, 635/667 nm fluorescence (AID 1094).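 Also: score merges spot fluorescence near 667 nm with spot signal-to-noise ratio.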 Conditions: higher = more signal.
Test [8] has as its system Noggin (protein binding on small-molecule microarray). The experiment in a line: Noggin binders on small-molecule microarray, primary screen, biochemical, 635/667 nm fluorescence (AID 1095).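 Also: score merges 667 nm feature fluorescence with signal to noise over triplicate slides.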 Conditions: 635 nm fluorescence, higher = more signal.
Test [9] addresses Neurogenic locus notch homolog protein 3 (Homo sapiens) (UniProt Q9UM47). The experiment in a line: NOTCH3 binders on small-molecule microarray, primary screen, biochemical, 635/667 nm fluorescence (AID 1096). Conditions: NOTCH3 binding, 635 nm fluorescence, higher = more signal.
The nature of test [10]: small-molecule microarray binders of probe aEGFR, primary screen, biochemical, biotinylated probe, 635/667 nm fluorescence (AID 1097).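 Also: probe is a biotinylated anti-EGFR antibody binding compounds printed on slides; score combines fluorescence near 667 nm and signal to noise of each spot.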 Conditions: higher = more signal.

Chain of Neurogenic locus notch homolog protein 3 (Homo sapiens) (Q9UM47 whole entry, looked up): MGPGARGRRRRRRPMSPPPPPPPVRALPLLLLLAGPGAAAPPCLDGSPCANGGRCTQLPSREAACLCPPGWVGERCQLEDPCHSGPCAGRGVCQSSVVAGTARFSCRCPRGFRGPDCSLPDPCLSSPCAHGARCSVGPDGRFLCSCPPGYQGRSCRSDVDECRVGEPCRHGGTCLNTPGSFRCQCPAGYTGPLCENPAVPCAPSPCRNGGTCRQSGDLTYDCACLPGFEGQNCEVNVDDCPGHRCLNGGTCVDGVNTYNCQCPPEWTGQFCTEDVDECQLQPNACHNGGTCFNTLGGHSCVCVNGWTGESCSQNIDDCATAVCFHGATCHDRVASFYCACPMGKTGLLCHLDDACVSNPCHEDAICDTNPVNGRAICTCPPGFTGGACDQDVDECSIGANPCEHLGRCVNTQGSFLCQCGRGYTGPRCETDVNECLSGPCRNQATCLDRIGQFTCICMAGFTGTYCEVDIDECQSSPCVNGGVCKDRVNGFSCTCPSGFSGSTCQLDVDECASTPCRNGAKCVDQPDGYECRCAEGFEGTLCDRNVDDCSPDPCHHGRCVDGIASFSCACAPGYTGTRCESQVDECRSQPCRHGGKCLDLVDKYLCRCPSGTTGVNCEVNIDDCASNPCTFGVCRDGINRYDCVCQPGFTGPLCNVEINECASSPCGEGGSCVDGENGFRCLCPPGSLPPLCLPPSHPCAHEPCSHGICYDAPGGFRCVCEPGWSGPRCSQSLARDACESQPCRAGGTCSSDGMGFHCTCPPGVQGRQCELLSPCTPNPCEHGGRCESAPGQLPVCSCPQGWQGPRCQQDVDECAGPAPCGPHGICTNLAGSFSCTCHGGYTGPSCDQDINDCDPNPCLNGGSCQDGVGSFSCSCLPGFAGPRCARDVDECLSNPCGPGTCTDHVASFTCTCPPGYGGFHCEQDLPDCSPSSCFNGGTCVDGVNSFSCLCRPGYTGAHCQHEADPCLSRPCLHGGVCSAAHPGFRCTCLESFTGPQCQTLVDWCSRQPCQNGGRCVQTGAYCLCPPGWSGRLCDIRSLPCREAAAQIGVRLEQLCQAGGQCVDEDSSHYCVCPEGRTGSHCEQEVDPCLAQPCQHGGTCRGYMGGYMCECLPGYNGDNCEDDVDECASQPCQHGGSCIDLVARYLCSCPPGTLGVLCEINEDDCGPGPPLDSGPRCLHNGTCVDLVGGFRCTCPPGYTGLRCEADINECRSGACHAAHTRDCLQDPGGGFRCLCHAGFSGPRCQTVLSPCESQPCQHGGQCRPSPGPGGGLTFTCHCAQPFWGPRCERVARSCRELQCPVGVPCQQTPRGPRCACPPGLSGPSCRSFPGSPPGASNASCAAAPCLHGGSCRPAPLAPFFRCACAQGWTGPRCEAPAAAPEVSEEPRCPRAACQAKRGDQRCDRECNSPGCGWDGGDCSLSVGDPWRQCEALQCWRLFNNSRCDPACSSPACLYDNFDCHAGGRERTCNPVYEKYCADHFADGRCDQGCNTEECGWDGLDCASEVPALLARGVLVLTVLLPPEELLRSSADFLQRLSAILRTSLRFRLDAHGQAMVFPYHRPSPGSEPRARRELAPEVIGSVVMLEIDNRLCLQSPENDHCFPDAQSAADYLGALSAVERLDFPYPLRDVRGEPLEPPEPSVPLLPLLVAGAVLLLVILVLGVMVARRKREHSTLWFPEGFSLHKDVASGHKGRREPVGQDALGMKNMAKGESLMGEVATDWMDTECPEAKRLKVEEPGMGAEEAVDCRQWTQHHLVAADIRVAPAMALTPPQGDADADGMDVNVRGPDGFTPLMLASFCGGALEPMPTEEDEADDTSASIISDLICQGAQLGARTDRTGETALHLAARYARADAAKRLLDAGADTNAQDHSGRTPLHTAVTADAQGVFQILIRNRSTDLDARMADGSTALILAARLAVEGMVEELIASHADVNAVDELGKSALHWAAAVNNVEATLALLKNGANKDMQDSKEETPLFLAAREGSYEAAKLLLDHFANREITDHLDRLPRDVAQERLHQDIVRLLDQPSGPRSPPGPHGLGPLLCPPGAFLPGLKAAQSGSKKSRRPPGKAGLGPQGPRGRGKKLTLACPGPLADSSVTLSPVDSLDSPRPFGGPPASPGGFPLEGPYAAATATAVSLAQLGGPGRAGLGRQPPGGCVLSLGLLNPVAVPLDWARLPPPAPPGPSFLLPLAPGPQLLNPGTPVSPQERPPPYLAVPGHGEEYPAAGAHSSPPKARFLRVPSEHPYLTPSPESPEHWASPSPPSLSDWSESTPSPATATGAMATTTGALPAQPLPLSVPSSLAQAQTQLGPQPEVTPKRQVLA

With `COC(=O)[C@@]1(Cc2ccc(OC)cc2)[C@H]2c3cc(C(=O)N4CCCC4)n(Cc4c(CO)[nH]cc(C)c4=O)c3C[C@H]2CN1C(=O)c1ccccc1`, the composite z-score is 0.413 in [1]; 3.35 in [5]; 0.601 in [7]; -0.243 in [8]; 0.381 in [9]; -0.0728 in [10]. Besides, the z-score is -1.56 (inactive) in test [2], 0.801 (inactive) in [3], 0.147 (inactive) in [4] and -0.391 (inactive) in [6].
Consider `O=C1N(CCS(=O)(=O)c2ccccc2)c2ccccc2C[C@]12N=C(c1ccc(OCCCO)cc1)O[C@@H]2c1ccccc1`, for which the composite z-score in test [1] was 1.48; in [5], 3.12; in test [7] it was 0.225; in test [8] it was 0.83; in test [9], 1.09; in test [10], -0.164. The z-score in [2] is 2.51 (inactive); in test [3], 0.762 (inactive); in test [4], 4.39 (inactive); in [6], 0.568 (inactive).
Turning to `O=C1O[C@@H](c2ccccc2)[C@@H](c2ccccc2)N2[C@@H](c3ccc(OCCO)cc3)[C@]3(C(=O)Nc4ccc(C#CC5(O)CCCCCC5)cc43)[C@@H](C(=O)Nc3nc4ccccc4s3)[C@H]12`, the composite z-score came out at 1.55 in test [1]; 2.96 in test [5]; 0.0769 in [7]; 1.18 in test [8]; 1.07 in test [9]; 0.191 in [10]. The z-score in test [2] is 2.44 (inactive); in test [3], 1.19 (inactive); in [4], 2.78 (inactive); in test [6], 0.799 (inactive).
For the compound `Cc1ccc(C(C)CC(O)C2C=CC3C(=O)N(C)C(=O)C3N2Nc2ccccc2)o1` (stereo not given), the composite z-score in test [1] was 1.55; in test [5], 0.788; in test [7] it was 0.0997; in [8], 0.555; in test [9] it was 1.07; in test [10], -0.0167. For the same compound, the z-score is 0.121 (inactive) in test [2], 0.388 (inactive) in test [3], 0.651 (inactive) in test [4] and -1.47 (inactive) in test [6].
Regarding `C[C@]1(C(=O)O)c2ccccc2C(=O)N(Cc2cc(F)cc(C(F)(F)F)c2)[C@H]1c1ccc(CO)cc1`, the composite z-score in test [1] is 0.413; in test [5], 1.64; in test [7] it was -0.153; in [8], 1.04; in [9], 0.137; in test [10] it was -0.115. In addition, the z-score in test [2] is -0.994 (inactive); in [3] it was -1.3 (inactive); in test [4] it was -1.9 (inactive); in test [6], 0.581 (inactive).
Regarding `COC(=O)C(CC#Cc1ccc2c(c1)[C@]1(C(=O)N2)[C@H](C(=O)NC[C@H](O)c2ccccc2)[C@H]2C(=O)O[C@H](c3ccccc3)[C@H](c3ccccc3)N2[C@@H]1c1ccccc1OCCO)C(=O)OC`, the composite z-score in test [1] was 1.54; in [5], 2.89; in test [7] it was -0.0598; in test [8] it was 0.8; in [9], 1.12; in [10] it was -0.0332. The z-score was 2.15 (inactive) in test [2], -0.247 (inactive) in [3], 2.59 (inactive) in test [4] and 2.13 (inactive) in test [6].
On to `CC(C)C(O)C1C=CC2C(=O)NC(=O)C2N1Nc1ccccn1` (stereo not given), for which the composite z-score in [1] is 0.522; in [5] it was 1.92; in test [7] it was 0.0894; in test [8], -0.0878; in test [9], 0.301; in test [10] it was -0.109. Further, the z-score in test [2] was 1.02 (inactive); in test [3], 1.68 (inactive); in [4] it was 0.56 (inactive); in test [6], -0.847 (inactive).
For the compound `O=C(NCc1ccccc1)[C@@H]1c2ccccc2C(=O)N(Cc2ccc(OC(F)(F)F)cc2)[C@H]1c1ccc(CO)cc1`, the composite z-score in test [1] is 0.594; in test [5], 2.62; in [7], -0.128; in test [8], -0.262; in test [9], -0.577; in test [10], 0.148. In addition, the z-score in test [2] is -0.347 (inactive); in [3], -0.753 (inactive); in test [4] it was -0.574 (inactive); in [6], 0.301 (inactive).
Take `CN(C)C(=O)[C@]1(Cc2ccccc2)N=C(c2ccc(OCCCO)cc2)O[C@@H]1c1ccccc1CN=[N+]=[N-]`: the composite z-score in test [1] was 1.53; in test [5], 3.15; in test [7] it was -0.0153; in [8], 0.605; in test [9], 1.07; in test [10], 0.0176. Further, the z-score is -1.8 (inactive) in test [2], -0.531 (inactive) in test [3], -0.293 (inactive) in test [4] and 0.702 (inactive) in [6].
Regarding `COC(=O)C(CC#Cc1ccc2c(c1)[C@]1(C(=O)N2)[C@H](C(=O)N2CCc3cc(OC)c(OC)cc3C2)[C@H]2C(=O)O[C@H](c3ccccc3)[C@H](c3ccccc3)N2[C@@H]1c1ccccc1OCCO)C(=O)OC`, the composite z-score in [1] is 1.54; in test [5], 3.06; in test [7], -0.0862; in test [8] it was 1.36; in test [9], 1.07; in [10], 0.0457. Also, the z-score in test [2] is 2.06 (inactive); in [3], 1.54 (inactive); in test [4], 3.78 (inactive); in [6], 0.49 (inactive).
Consider `NC(=O)N1C(=O)C2C(C1=O)C1C=C(CCCO)C2C(C2CC2)N1Cc1sc2ccccc2c1Cl` (stereo not given), for which the composite z-score in test [1] is 1.56; in [5], 2.14; in test [7] it was 0.0819; in test [8] it was 0.355; in test [9], 1.13; in [10], -0.0697. Also, the z-score in test [2] was -0.425 (inactive); in test [3], -2.48 (inactive); in [4], -1.63 (inactive); in test [6], 0.792 (inactive).
Regarding `COc1cc(C(O)C2C=CC3C(=O)N(c4ccccc4)C(=O)C3N2Nc2ccccc2F)cc(OC)c1OC` (stereo not given), the composite z-score in [1] was 1.54; in [5] it was 3.58; in test [7], 0.122; in test [8] it was 0.334; in test [9], 1.09; in test [10], -0.027. The z-score in [2] was 0.785 (inactive); in test [3], 0.578 (inactive); in test [4], 1.32 (inactive); in [6], -0.629 (inactive).
In the case of `CCOC(=O)C[C@H]1[C@H](OC(=O)c2cc3ccccc3oc2=O)[C@@H](NC(=O)CC(C)C)c2cc(OCCCO)ccc2N1C(=O)Cc1ccc(OC)cc1`, the composite z-score in [1] is 1.14; in [5] it was 1.3; in [7], -0.165; in [8], 0.322; in test [9], 0.924; in [10], -0.0973. Further, the z-score was -0.238 (inactive) in test [2], -0.462 (inactive) in test [3], 0.052 (inactive) in test [4] and -0.479 (inactive) in test [6].
With `C=CCOC(=O)[C@@H]1[C@H]2C(=O)O[C@H](c3ccccc3)[C@H](c3ccccc3)N2[C@H](c2ccc(OCCOC(=O)[C@H]3C[C@H]4C(=O)N[C@@H](CCCCN(C)C)C(=O)N4[C@H]3c3ccc(O)cc3)cc2)[C@@]12C(=O)Nc1ccc(I)cc12`, the composite z-score in [1] is 1.53; in [5] it was 2.68; in test [7] it was -0.0686; in [8], 1.93; in test [9] it was 1.1; in test [10] it was -0.0487. The z-score was 1.16 (inactive) in test [2], -2.52 (inactive) in [3], 1.35 (inactive) in [4] and -1.27 (inactive) in [6].
For `COc1ccc([Si](C)(C)[C@H]2[C@H](CC(=O)N3Cc4ccccc4C[C@H]3CO)O[C@@]3(C(=O)N(C)c4c(Br)cc(C)cc43)[C@@H]2C)cc1`, the composite z-score in test [1] is 1.54; in [5] it was 0.986; in test [7], -0.0631; in test [8] it was 1.42; in test [9] it was 1.09; in test [10] it was -0.0828. For the same compound, the z-score in test [2] is 0.344 (inactive); in test [3] it was 0.788 (inactive); in test [4] it was 5.53 (inactive); in [6], -0.498 (inactive).
